# Test results taken from PubChem BioAssay AID1159580 (chemical genetic matrix, 2015).
# The campaign covered roughly 5,500 compounds. About 2,000 (36%) were called active. Roughly 18% stayed inconclusive and do not appear here. Some of the results follow. A number with no mark means an inactive call. Cut-off read from the data, not from the text of the source: active = normalized growth mostly below about 0.91 (no sharp cut-off); inconclusive = no clear call, values can overlap the other calls; inactive = mostly above about 0.92.
# Experiment: chemical genetic growth profiling, strain panel (AID 1159580);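 note: tested at 20 µM; growth read once vehicle control cultures reached saturation at 30 °C; 1 = growth at the plate median or of vehicle wells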
# Conditions: S. cerevisiae deletion strains, growth OD
structure (smiles),measurement,setting,value
COc1ccc(Oc2cc(C)nc3ccccc23)cc1,normalized growth,"locus YAL013W, strain DEP1, stronger effect = lower value",1.01
same,normalized growth,"locus YBR229C, strain ROT2, stronger effect = lower value",1
same,normalized growth,"locus YDL101C, strain DUN1, stronger effect = lower value",1.02
same,normalized growth,"locus YDL134C, strain PPH21, stronger effect = lower value",0.989
same,normalized growth,"locus YDR150W, strain NUM1, stronger effect = lower value",1.02
same,normalized growth,"locus YEL061C, strain CIN8, stronger effect = lower value",0.884 (active)
same,normalized growth,"locus YGR078C, strain PAC10, stronger effect = lower value",1.01
same,normalized growth,"locus YHR030C, strain SLT2, stronger effect = lower value",0.269 (active)
same,normalized growth,"locus YHR087W, strain rtc3, stronger effect = lower value",0.999
same,normalized growth,"locus YJR043C, strain POL32, stronger effect = lower value",1
same,normalized growth,"locus YJR075W, strain HOC1, stronger effect = lower value",1.02
same,normalized growth,"locus YKL190W, strain CNB1, stronger effect = lower value",0.906 (active)
same,normalized growth,"locus YLR039C, strain RIC1, stronger effect = lower value",0.606 (active)
same,normalized growth,"locus YLR058C, strain SHM2 (second series), stronger effect = lower value",1
same,normalized growth,"locus YLR085C, strain ARP6, stronger effect = lower value",0.527 (active)
same,normalized growth,"locus YLR262C, strain YPT6, stronger effect = lower value",0.701 (active)
same,normalized growth,"locus YML094W, strain GIM5, stronger effect = lower value",0.941
same,normalized growth,"locus YMR219W, strain ESC1, stronger effect = lower value",1.01
same,normalized growth,"locus YMR263W, strain SAP30, stronger effect = lower value",1.02
same,normalized growth,"locus YNL153C, strain GIM3, stronger effect = lower value",0.991
same,normalized growth,"locus YNL298W, strain CLA4 (second series), stronger effect = lower value",0.876
same,normalized growth,"locus YNL322C, strain KRE1, stronger effect = lower value",1.01
same,normalized growth,"locus YNR030W, strain Alg12, stronger effect = lower value",0.967
same,normalized growth,"locus YPL055C, strain LGE1, stronger effect = lower value",1.02
same,normalized growth,"locus YPL241C, strain CIN2, stronger effect = lower value",0.845 (active)
same,normalized growth,"locus YPR135W, strain CTF4, stronger effect = lower value",0.397 (active)
